From PubChem BioAssay (NCATS)
Records with an inconclusive call do not appear. Active and inactive are the calls of the source. Calls follow the shape of the dose curve; as a rule, active = well fitted inhibition curve with a large enough effect; inconclusive = small, poorly fitted or top-dose-only effect; inactive = no such curve, though single readings can be large or run the other way. Where a SMILES comes first, the peptide text is derived from it.

Experiment: P-glycoprotein substrates identified in KB-3-1 adenocarcinoma cell line, qHTS therapeutic library screen (AID 1346986); also: nearly all actives have a fitted effect of over 60% in size
Settings: KB-3-1 parental cells viability, CellTiter-Glo, 72 h; series mostly up to 44.5 µM
Summary of the method: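 Viability read by CellTiter-Glo after 72 h compound exposure in dose-response of KB-3-1 and KB-8-5-11 (P-gp-high) cells. Hits needed AC50 < 10 uM, >50% maximum response and curve class -1.1 to -2.4. Cherry-picks retested ± tariquidar, including pcDNA/MDR-19 HEK-293 pair.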

| Compound | outcome |
| --- | --- |
| C=C1[C@H](OC(C)=O)[C@H]2[C@@H](OC(C)=O)C(C)C[C@]2(OC(C)=O)C(=O)[C@H](C)/C=C/C(C)(C)C(=O)[C@H](OC(=O)C(C)C)[C@H]1OC(C)=O (some centres undefined) | inactive [at 17.4 µM] |
| COc1cc(O)cc(O[C@@H]2O[C@H](CO)[C@@H](O[C@@H]3OC[C@](O)(CO)[C@H]3O)[C@H](O)[C@H]2O)c1OC | inactive [at 17.4 µM] |
| CC(C)CC[C@@H](O)[C@](C)(O)[C@H]1CC[C@@]2(O)C3=CC(=O)[C@@H]4C[C@@H](O)[C@@H](O)C[C@]4(C)[C@H]3CC[C@]12C | inactive |
| N#CC1C(=O)N=C(c2cc(Cl)ccc2O)C=C1c1cc(OCc2ccccc2)cc(OCc2ccccc2)c1 (centres undefined) | inactive |
| C=C(C)C(O)COc1ccc(CC(=O)O)cc1 (centres undefined) | inactive |
| C=CCc1ccc(O[C@@H]2O[C@H](CO)[C@@H](O)[C@H](O)[C@H]2O)c(O[C@@H]2O[C@H](CO)[C@@H](O)[C@H](O)[C@H]2O)c1 | inactive [at 17.4 µM] |
| C[C@H]1CC[C@@]2(OC1)O[C@H]1CC3C4CC[C@H]5C[C@@H](O[C@@H]6O[C@H](CO)[C@H](O[C@@H]7O[C@H](CO)[C@@H](O)[C@H](O[C@@H]8OC[C@@H](O)[C@H](O)[C@H]8O)[C@H]7O[C@@H]7O[C@H](CO)[C@@H](O)[C@H](O)[C@H]7O)[C@H](O)[C@H]6O)[C@H](O)C[C@]5(C)C4=CC(=O)[C@]3(C)[C@H]1[C@@H]2C (some centres undefined) | inactive [at 9.29 µM] |
| CC1=C(CO)C2(C)CCCC(C)(C)C2C(O)C1O (centres undefined) | inactive |
| C=C(C)[C@@H]1CC[C@]2(C(=O)O)CC[C@]3(C)C(CCC4[C@]5(C)C(CC[C@]43C)C(C)(C)[C@@H](O)[C@@H]5C(=O)O)C12 (some centres undefined) | inactive [at 17.4 µM] |
| CC1(C)CC[C@]2(C(=O)O[C@@H]3O[C@H](CO)[C@@H](O)[C@H](O)[C@H]3O)CC[C@]3(C)C(=CCC4[C@@]5(C)CC[C@H](O[C@@H]6O[C@H](C(=O)O)[C@@H](O[C@@H]7O[C@H](CO)[C@@H](O)[C@H](O)[C@H]7O)[C@H](O)[C@H]6O)C(C)(C)C5CC[C@]43C)C2C1 (some centres undefined) | inactive [at 9.29 µM] |
| CSCC1OC(n2cnc3c(N)ncnc32)C(O)C1O (centres undefined) | inactive |
| CCC(C)/C=C(C)/C=C/C1=CC2=C(Cl)C(=O)C(C)(O)C(=O)C2(O)C(OC)O1 (centres undefined) | inactive [at 17.4 µM] |
| CC(=O)/C=C/C1(O)C(C)(C)CC(O)CC1(C)O (centres undefined) | inactive |
| OC[C@H]1O[C@@H](OC[C@H]2O[C@@H](OCc3ccccc3)[C@H](O)[C@@H](O)[C@@H]2O)[C@H](O)[C@@H](O)[C@@H]1O | inactive [at 17.4 µM] |
| COC(=O)C1=CO[C@@H](O[C@@H]2O[C@H](CO)[C@@H](O)[C@H](O)[C@H]2O)[C@H]2[C@@H]1[C@H](O)C[C@]2(C)O | inactive [at 17.4 µM] |
| CC(C)=CCC/C(C)=C/CO[C@@H]1O[C@H](CO[C@@H]2OC[C@](O)(CO)[C@H]2O)[C@@H](O)[C@H](O)[C@H]1O | inactive [at 17.4 µM] |
| CC(=C\C(C)O)/C=C(\C)C(=O)CC1CC(CC(N)=O)CC(=O)O1 (centres undefined) | inactive |
| C=CCC1=C[C@]2(OC)[C@H](C)[C@@H](c3ccc(OC)c(OC)c3)O[C@]2(OC)CC1=O | inactive |
| O=C(C[C@@H]1C(C(=O)O)=CO[C@@H](O[C@@H]2O[C@H](CO)[C@@H](O)[C@H](O)[C@H]2O)/C1=C\CO)OCCc1ccc(O)cc1 | inactive [at 17.4 µM] |
| CC1(C)CC[C@]2(C(=O)O[C@@H]3O[C@H](CO[C@@H]4O[C@H](CO[C@@H]5O[C@H](CO)[C@H](O)[C@H](O)[C@H]5O)[C@@H](O)[C@H](O)[C@H]4O)[C@@H](O)[C@H](O[C@@H]4O[C@H](CO)[C@@H](O)[C@H](O)[C@H]4O)[C@H]3O)[C@H](O)C[C@]3(C)C(=CCC4[C@@]5(C)CC[C@H](O[C@@H]6OC[C@@H](O)[C@H](O)[C@H]6O)[C@@](C)(C(=O)O)C5CC[C@]43C)[C@@H]2C1 (some centres undefined) | inactive [at 9.29 µM] |

| Compound | outcome |
| --- | --- |
| C[C@H](/C=C/[C@@]1(O)[C@H](C)CC(=O)CC1(C)C)O[C@@H]1O[C@H](CO[C@@H]2OC[C@@H](O)[C@H](O)[C@H]2O)[C@@H](O)[C@H](O)[C@H]1O | inactive [at 17.4 µM] |
| CC(=O)OC[C@@]12C(=O)C[C@@H](C)[C@]3(C[C@@H](c4ccoc4)OC3=O)[C@H]1CC[C@H](OC(C)=O)[C@]21CO1 | inactive [at 17.4 µM] |
| COc1cc2nc(=NC(=O)c3cccnc3)n3c(c2cc1OC)NCC3 | inactive |
| Cc1occc(=O)c1O[C@@H]1O[C@H](COC(=O)CC(C)(O)CC(=O)O)[C@@H](O)[C@H](O)[C@H]1O (some centres undefined) | inactive [at 17.4 µM] |
| CN(C)CC(c1ccc(O)cc1)C1(O)CCCCC1 (centres undefined) | inactive |
| COC(=O)C(CC1(O)c2ccccc2N2C(=O)C(CC(C)C)NC21)n1cnc2ccccc2c1=O (centres undefined) | inactive [at 17.4 µM] |
| Cc1cc(CNC(=O)c2cc(C(=O)NCc3ccc(F)c(C)c3)ncn2)ccc1F | inactive |
| COC(=O)C1=CO[C@@H](O[C@@H]2O[C@H](CO)[C@@H](O)[C@H](O)[C@H]2O)C2C1CC(O)C2C (some centres undefined) | inactive |
| CC/C=C/C=C/C1(C)OC(CC(CO)OC)=CC1=O (centres undefined) | inactive |
| C=CC(C)(O)CC/C=C(\C)C(=O)O[C@@H]1[C@@H](O)[C@H](OC(C)(C=C)CC/C=C(\C)C(=O)O)O[C@H](CO)[C@H]1OC(=O)/C(C)=C/CCC(C)(O)C=C (some centres undefined) | inactive [at 17.4 µM] |
| COC(=O)C(CC1CCCC1)c1ccc(S(C)(=O)=O)cc1 (centres undefined) | inactive |
| NC(N)=NCCC[C@H](NC(=O)c1sccc1NS(=O)(=O)c1cccc2nsnc12)C(=O)O | inactive |
| C=C(C(=O)OC)[C@]12O[C@@](C)(CC[C@@]3(O)/C(=C\C)C(=O)O[C@]3(C)C[C@@H]1OC(=O)C(CO)CN1CCCC1C(=O)O)CC2=O (some centres undefined) | inactive [at 17.4 µM] |
| CC1(C)[C@@H]2CC=C(CO[C@@H]3O[C@H](CO[C@@H]4OC[C@H](O)[C@H](O)[C@H]4O)[C@@H](O)[C@H](O)[C@H]3O)[C@H]1C2 | inactive [at 17.4 µM] |
| CC(C)NC(=O)c1ccc(C#Cc2ccncc2)cn1 | inactive |
| CC1CCC2(C(=O)O)CCC3(C)C(=CCC4C5(C)C[C@@H](O)[C@@H](O)C(C)(CO)C5CCC43C)C2C1(C)O (some centres undefined) | inactive [at 17.4 µM] |
| O=C(O)C(Cc1ccccc1)NC(=O)C1CCCN1 (stereo not drawn) (H-Pro-Phe-OH; configuration not given here) | inactive |
| CC1CCC2(C(=O)OC3OC(CO)C(O)C(O)C3O)CCC3(C)C(=CCC4C5(C)CCC(O)C(C)(CO)C5CCC43C)C2C1(C)O (centres undefined) | inactive [at 17.4 µM] |
| Cc1onc(-c2c(Cl)cccc2Cl)c1CC(=O)NCc1ccc(OCC(F)(F)F)nc1 | inactive |
